Compound activity from PubChem BioAssay.
hcDAF-12 act – H. contortus DAF-12 nuclear receptor activators, primary screen, cell-based, luminescence, HEK293, lit1-tk-luc reporter | AID 652067, 2013 | 1.4% of 370,000 active | HEK293 hcDAF-12 lit1-tk-luc reporter; 0% DMSO, 100% Δ7-dafachronic acid | activation, % at 6.8 µM;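 active = activation above the mean of all tested compounds plus 3 SD, cut at about 5.5% in these data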;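 also: 100% = response to 3 µM Δ7-dafachronic acid high control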
ssDAF-12 act – S. stercoralis DAF-12 nuclear receptor activators, primary screen, cell-based, luminescence, HEK293, GRIP1 co-expression, lit1-tk-luc. Nuclear hormone receptor DAF-12 (Strongyloides stercoralis). HEK293 ssDAF-12/GRIP1 lit1-tk-luc reporter; % of 3 µM dafachronic acid response. activation, % at 6.8 µM. 1% of 370,000 active;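 active = activation above the mean over all tested compounds plus 3 SD, cut at about 0.9% in these data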;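 also: 0% = DMSO-only wells and 100% = 3 µM delta7-dafachronic acid wells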
hgDAF12 agonist – H. glycines DAF-12 receptor agonists, primary screen, cell-based, luminescence, HEK293, GAL4 fusion, UAS-luciferase; Nuclear hormone receptor DAF-12 (Heterodera glycines), GAL4 fusion; HEK293 GAL4-hgDAF12 UAS-luciferase reporter, agonist luminescence; normalized to butyrate control; activation, % at 6.8 µM; 1.8% of 370,000 active;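 active = activation above a cutoff set at the mean of all screened compounds plus 3 SD, cut at about 10% in these data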;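 also: 0% = DMSO wells and 100% = sodium butyrate wells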
DAX1 inh-1 – DAX1 (NR0B1) inhibitors, primary screen, cell-based, HEK293, Gal4-DAX1, luciferase luminescence; Nuclear receptor subfamily 0 group B member 1 (Homo sapiens), P51843; HEK293 Gal4-DAX1 luciferase reporter; inhibition, % at 6.75 µM; 0.99% of 340,000 active; AID 504766, 2011;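 active = inhibition above the mean over all tested compounds plus 3 SD, cut at about 4.2% in these data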;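 also: 0% = DAX1-transfected cells with DMSO and 100% = empty-vector control cells with DMSO; inhibition shows as a rise in luminescence from relieved DAX1 repression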
Target sequence (P51843 207-470 limits assumed): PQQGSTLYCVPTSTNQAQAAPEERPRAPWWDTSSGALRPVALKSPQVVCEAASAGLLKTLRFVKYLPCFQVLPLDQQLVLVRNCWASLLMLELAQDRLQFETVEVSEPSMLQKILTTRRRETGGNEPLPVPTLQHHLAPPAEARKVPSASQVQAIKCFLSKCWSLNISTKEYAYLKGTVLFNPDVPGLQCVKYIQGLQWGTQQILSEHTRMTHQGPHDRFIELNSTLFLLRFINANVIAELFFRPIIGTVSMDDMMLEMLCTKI
DAX1 inh-2 – DAX1 (NR0B1) inhibitors on StAR promoter, primary screen, cell-based, luminescence, SF-1 (NR5A1), full-length DAX-1; HEK293T StAR-luciferase reporter, SF-1/DAX-1 repression relief; inhibition, % at 6.8 µM; 1.1% of 370,000 active;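 active = inhibition above the mean over all tested compounds plus 3 SD, cut at about 3.6% in these data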;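 also: 0% = DAX-1 cells with DMSO and 100% = cells lacking DAX-1 with DMSO; higher inhibition means more luminescence from relief of DAX-1 repression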
hgDAF12 conf – H. glycines DAF-12 receptor agonists, confirmation, cell-based, luminescence, HEK293, GAL4-LBD fusion. shares compounds with hgDAF12 agonist. activation, % at 6.8 µM. HEK293 GAL4-hgDAF12 luciferase reporter, agonist mode; percent of butyrate response. 80% of 3,300 active;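 active = mean activation over triplicate wells above the hit cutoff derived from the earlier primary screen, cut at about 11% in these data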;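 also: 0% = DMSO low control and 100% = 2 mM sodium butyrate high control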
LXRb DAF12 ctr – LXR agonists, Gal4 luciferase reporter, confirmation, counter-screen for hgDAF-12 agonist project, cell-based, luminescence, HEK293, H. glycines campaign. shares compounds with hgDAF12 agonist. 24 h. activation, % at 6.8 µM. 3,300 tested, under 10 active. AID 743051, 2013;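 active = mean activation of the triplicate above a set limit carried over from the primary screen, none filed active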
* marks the source's active call; other numbers are inactive results; nt = not tested or not shown; ! = not active in a repeat. Shown are actives, neighbours in structure and some others; about 4.1% of the full set was active somewhere.

SMILES	hcDAF-12 act	ssDAF-12 act	hgDAF12 agonist	DAX1 inh-1	DAX1 inh-2	hgDAF12 conf	LXRb DAF12 ctr
COc1cccc(NC(=O)CN2C(=O)NC(C)(CC(C)C)C2=O)c1 (configuration not stated)	0	-1	2	-1	0	nt	nt
COc1ccccc1NC(=O)c1sc2nc3n(c(=O)c2c1C)CCC3	0	-1	4	0	0	nt	nt
COc1ccc(C(=O)NNC(=S)NC(=O)c2ccc(OC)cc2)cc1	0	-1	3	1	-1	nt	nt
O=C(CCNC(=O)c1ccccc1Cl)NNC(=O)c1ccccc1O	-1	0	2	1	1	nt	nt
CC(C)(C)NC(=S)NNC(=O)c1cccc(Br)c1	1	-1	21*	2	1	5	0
C#CC1(NC(=S)Nc2cccc(OC)c2)CCCCC1	2	0	15*	2	1	1	0
Cc1ccc(-c2nnc(SCc3ccccc3F)o2)cc1	5.7*	1	16*	3	4	15*	1
O=C(N/N=C\c1c(O)ccc2ccccc12)c1ccc(O)cc1	-4	0	-9	2	-3	nt	nt
COc1ccc(-n2cc(-c3ccccc3)nc2SC)cc1	3	-1	15*	3	2	11*	0
COC(=O)Nc1ccc2c(c1)N(C(=O)CCN1CCN3CCCC3C1)c1ccccc1CC2 (configuration not stated)	0	-1	18*!	0	0	-2	0
CC(C)Cc1nnc(NC(=O)Nc2ccccc2)s1	2	-2	21*	0	2	14*	0
O=C(N/N=C/c1cccc(OC(=O)c2ccco2)c1)c1ccc(F)cc1	3	0	17*	1	3	13*	0
NC(=O)c1ncn([C@@H]2O[C@H](C(=O)Nc3ccc(C(=O)N4CCCCC4)cc3)[C@@H](O)[C@H]2O)n1	-1	-1	2	nt	1	nt	nt
COc1ccc(NC(=O)Nc2ccc(F)c(Cl)c2)cc1	2	-1	17*	0	1	10	0
O=C(NC(=S)Nc1cccnc1Cl)c1ccco1	2	-1	8	2	2	nt	nt
c1ccc(-c2cc3nccc(-c4ccccn4)n3n2)cc1	4	0	23*	4	1	16*	1
Cc1cc(N(C)C)ccc1N=Nc1ccc(N)cc1	1	-1	4	3	0	nt	nt
COc1ccc(NC(=O)c2cc3ccc(O)cc3o/c2=N\O)cc1	5.7*	1	18*	0	3	15*	1
COc1ccc2o/c(=N\O)c(C(=O)Nc3ccccc3OC)cc2c1	3	0	5	-1	0	nt	nt
CC(=O)Oc1ccccc1-c1nc(/C=C/c2ccccc2)no1	6.3*	0	17*	2	3	18*	1
c1coc(-c2nn3c(-c4ccco4)nnc3s2)c1	-1	0	-1	-1	0	nt	nt
COc1ccc(N=Nc2c(C)[nH]c3ccccc23)cc1	3	-1	4	-1	-1	nt	nt
CCC(C)NC(=O)c1ccc2c(Cl)c3c(nc2c1)CCC3 (configuration not stated)	0	-1	18*	5.7*	3	9	0
COCc1cc(N2CCN(C(=O)OC(C)(C)C)C[C@H]2C)ccc1N1CC[C@H](O)C1	-3	-1	-6	nt	0	nt	nt
COC(=O)c1ccc(CNC(=O)Cn2cnc(C(=O)Nc3ccc(C)c(C)c3)n2)cc1	-1	-1	2	0	3	nt	nt
SMILES	hcDAF-12 act	ssDAF-12 act	hgDAF12 agonist	DAX1 inh-1	DAX1 inh-2	hgDAF12 conf	LXRb DAF12 ctr
O=C(O)COn1c(-c2ccccc2)nc2ccc([N+](=O)[O-])cc21	4	1	14*	2	3	13*	1
Cc1cc(O)ccc1Nc1cc(-c2cccc(N(C)C)c2)ncn1	5.8*	1	14*	nt	4.2*	18*	1
CC(=O)CSc1ncnc2c1cnn2-c1ccccc1	3	0	17*	3	3	17*	1
O=C(O)CC/C(=C\c1ccccc1[N+](=O)[O-])c1nc2ccccc2s1	0	-1	4	-1	0	nt	nt
Cc1[nH]c2ccccc2c1CC(=O)Nc1ccc(Nc2cccnc2)c(-c2ccc(-c3ccccc3)cc2F)c1	1	0	1	nt	-1	nt	nt
CC(C)(C)c1ccc(C(=O)Nc2cccnc2)cc1	5.9*	1.5*	16*	2	2	13*	1
CCOC(=O)N(C)C[C@@H]1OCc2cn(nn2)CCCC(=O)N([C@H](C)CO)C[C@H]1C	-1	-1	1	nt	0	nt	nt
Cc1cc(C(=O)Nc2ccc3c(c2)CCC3)ccc1[N+](=O)[O-]	2	0	14*	nt	1	17*	1
CC(=O)Nc1cccc(-c2csc(Nc3ncccn3)n2)c1	5	1.1*	19*	nt	2	16*	1
Cc1cccc(CCNC(=O)c2ccc3c(c2)ncn3C2CCCCC2)c1	-1	-1	0	nt	1	nt	nt
N/C(=N\OC(=O)c1ccc2c(c1)OCO2)c1cccnc1	4	1.1*	14*	1	2	11*	0
COc1cccc2cc(-c3csc(CCn4nc(C)cc4C)n3)c(=O)oc12	-2	-1	0	1	0	nt	nt
O=c1oc2cc(O)ccc2cc1-c1ccccc1	3	1	6	1	3	nt	nt
CN1C(=O)CON=C1c1cccc2ccccc12	-1	-1	-1	nt	1	nt	nt
C/C(=N/NC(=O)c1ccco1)c1ccc(NC(=O)c2ccc(F)cc2)cc1	2	-1	13*	2	3	10	0
COC(=O)[C@]12C[C@H](CC(=O)NCc3cccc4ccccc34)C(=O)N(CCC3=CCCCC3)C1=C[C@H](C(C)(C)C)O[C@@H]2C	2	-1	0	nt	0	nt	nt
COc1ccc(Cl)cc1C(=O)N/N=C/c1ccc(N2CCOCC2)cc1	0	-1	0	-2	0	nt	nt
CC(/C=N/NC(=O)c1ccccn1)=C\c1ccco1	4	1.2*	14*	nt	2	11*	1
